Rows were chosen to be rich in hits. Some 19% of all compounds tested hit in one or more screens of this group.
HT1080 IDH1KD tx = kills HT-1080 cells with IDH1 knockdown | AID 686971 | 360,000 tested, 2% active | HT-1080 IDH1 knockdown viability, ATP luminescence, 48 h | Potency, µM (series often up to 46.1 µM), without a hit: at the highest dose activity, negative = toxicity, most hits filed as cytotoxic;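 further: potency means the concentration at half of the fitted maximal effect; 0% = DMSO wells and -100% = cell-free medium wells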
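% activity derives from luminescence (CellTiter-Glo), normalised to DMSO and no-cell wells. HT-1080-IDH1KD cells, 750/well, had 48 h compound exposure at 37 °C.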
IL-1B inflam inh = blocks inflammasome-driven IL-1 beta release | THP-1 LPS/ATP IL-1B secretion, AlphaLISA, 16 h; stronger effect = lower value | activity change, % at 57.5 µM | 360,000 tested, 4.7% active; in the data active means activity change below about -50%; inconclusive means mostly about -30% to -49%
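Secreted IL-1B measured by AlphaLISA bead assay after 16 h compound exposure of THP-1 cells; compounds (final up to 57.5 uM) added 1 h before LPS (250 ng/mL) and ATP (1.25 mM) stimulation; lower signal means less secretion.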
TDP1 cell noCPT = qHTS for Inhibitors of human tyrosyl-DNA phosphodiesterase 1 (TDP1): qHTS in cells in absence of CPT. 420,000 tested, 15% active. DT40 Tdp1-/- hTDP1 cells, no CPT, ATP luminescence, 48 h. Potency, µM (titrated, usually from 46.2 µM), for inactives: top-dose activity change, negative = growth inhibition, hits mostly inhibitors; further: potency means the concentration at half of the fitted maximal effect; nearly all actives have a fitted effect of over 55% in size
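Growth of hTDP1-complemented DT40 Tdp1-knockout cells is measured by ATP luminescence after at least 48 hr compound exposure at 37 °C, with DMSO substituting for the 20 nM CPT used in the parallel screen.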
DT40 TDP1 CPT = growth inhibition of DT40 Tdp1-/-;hTDP1 cells with camptothecin (screen for TDP1 inhibitors) | chicken DT40 Tdp1-/-;hTDP1 cells + 20 nM CPT, ATP luminescence, 48 h | Potency, µM (series often up to 46.2 µM), without a hit: top-dose activity change, negative = growth inhibition, hits mostly inhibitors | 420,000 tested, 12% active | AID 686979; further: potency means the concentration at half of the fitted maximal effect; nearly all actives have a fitted effect of over 55% in size
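Chicken DT40 Tdp1-/- cells complemented with human TDP1, 400 cells/well, exposed to compounds plus 20 nM camptothecin for at least 48 h at 37 C; viability read as ATP content by CellTiter-Glo luminescence.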
HT1080NT lethal = kills 2HG-producing HT-1080-NT fibrosarcoma cells; Potency, µM (series often up to 46.1 µM), without a hit: at the top dose activity, negative = less viability, usual class: cytotoxic; AID 686970; HT-1080-NT fibrosarcoma viability, CellTiter-Glo ATP luminescence, 48 h; 360,000 tested, 1.6% active;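 further: NT is the 2HG producing partner of a matched IDH1 knockdown line; potency means the concentration at half of the fitted maximal effect; 0% = DMSO-treated cells and -100% = media-only wells without cells; nearly all actives have a fitted effect of over 55% in size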
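750 cells/well, RPMI + 5% FBS; 2 h settle, compound pin-transfer, 48 h at 37 degrees C. CellTiter-Glo 10 min RT, luminescence. Normalized to DMSO and media-only wells.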
* marks the source's active call; other numbers are inactive results; ? = inconclusive; · = no result shown; [ ] = dose if it differs, or a comment. Unless noted, the call rests on the fitted dose curve; in most records, active means well fitted curve in the direction sought with a large enough effect; inconclusive means small, poorly fitted or top-dose-only effect, or another doubt; inactive means no such curve, though single readings can be large; an effect the other way counts as inactive or inconclusive. Unless noted, on the % scale 0 is the no-effect control and ±100 the full control effect.

SMILES	HT1080 IDH1KD tx	IL-1B inflam inh	TDP1 cell noCPT	DT40 TDP1 CPT	HT1080NT lethal
COC(=O)[C@@H]1CCCN1Cc1ccc2c(c1)CN(Cc1ccccc1F)CCO2	·	·	-11.7%	-5.8%[9.04 µM]	·
CCOCCCNC(=O)c1ccc(-n2c(-c3ccccc3)cc3c2CCCC3)cc1	·	·	8.2µM*	9.2µM*	·
O=C1CCCN1c1ccc(CNS(=O)(=O)c2ccc(F)cc2)cc1	20.5%	-1.1	-24.6%	-19.0%	21.4%
CCc1c(C)nc2c(C)cccc2c1SCCC#N	-7.3%	29.9	?	?	0.2%
CC1CCCC(NC(=O)CCS(=O)(=O)c2ccc3c(c2)NC(=O)CS3)C1C (configuration not stated)	-5.9%	0.0	?	?	-13.3%
Cc1ccc(-n2c(C)cc(/C=c3/sc4nc5ccccc5n4c3=O)c2C)cc1	-6.1%	-9.3	9.2µM*	16.4µM*	-6.2%
Cc1ccc(S(=O)(=O)NC2CCCc3ccccc32)cc1C (configuration not stated)	-15.8%	8.3	?	?	-17.9%
O=C(C1CCCO1)N1N=C(c2ccc(Br)cc2)CC1c1ccco1 (configuration not stated)	11.7%	?	14.6µM*	?	21.0%
Cc1ccc(C2=NN(C(=O)C3CCCO3)C(c3ccco3)C2)cc1 (configuration not stated)	3.5%	?	?	-14.6%	4.7%
O=C1CN(C(=O)c2ccc(S(=O)(=O)N3CCCC3)cc2)C(c2ccccc2)c2cc(Cl)ccc2N1 (configuration not stated)	·	·	20.6µM*	?	·
CCN(CC)c1ccc(/C=C/C(=O)c2cccnc2)cc1	-7.9%	6.4	20.6µM*	?	15.0%
Oc1c(C(c2ccc(Cl)cc2)N2CCCC2)cc(Cl)c2cccnc12 (configuration not stated)	?	103.7	5.17µM*	4.11µM*	?
CCC(C)NC(=O)CSc1ccc(S(=O)(=O)N2CCN(Cc3ccccc3)CC2)cn1 (configuration not stated)	0.0%	-0.4	29.1µM*	?	-6.9%
CC1CC(C)CN(C(=S)SCc2nc(N)nc(Nc3ccccc3)n2)C1 (configuration not stated)	32.6µM*	-15.7	?	?	?
Cc1ccc2[nH]c(=O)c(COC(=O)c3cccs3)cc2c1	?	0.0	-4.2%	7.9%	8.0%
CCCCc1ccc(N2C(=O)[C@@H]3C(CC(N)=O)NC4(C(=O)Nc5ccc(F)cc54)[C@@H]3C2=O)cc1 (some centres not stated)	?	-15.1	0.3%	5.5%	-0.2%[9.24 µM]
CC1=C(C)CC2(SC1)C(=O)N(c1ccccc1)N=C2N (configuration not stated)	-7.0%	-7.9	20.6µM*	7.31µM*	-13.0%
CN(C)c1nc(-c2cn(CCC#N)c3ccccc23)cs1	25.9µM*	-24.7	?	?	?
CCNc1ncc2nc(-c3cn(C)c4ccccc34)c(=O)n(Cc3cccc(OC)c3)c2n1	·	·	-1.7%	10.5%	·
Nc1nc(CSC(=S)N2CCCCC2)nc(Nc2ccccc2)n1	-0.6%	?	?	?	-4.2%
O=C(Nc1ccc(F)cc1)C1CC(=O)N(Cc2ccco2)C1 (configuration not stated)	11.6%	0.5	0.1%	-3.2%	12.0%
Cc1cccc(N2CCN(C(=O)C3CCN(S(=O)(=O)c4c(C)noc4/C=C/c4ccccc4F)CC3)CC2)c1C	·	·	?	-23.2%	·
Cn1c(N)c(C(=O)COC(=O)c2ccccc2C(=O)c2ccc(Cl)cc2)c(=O)n(C)c1=O	?	?	14.6µM*	?	?
NC(=O)NC(=O)COC(=O)c1ccc(OC(F)F)cc1	-1.6%	-7.9	-0.5%	-6.7%	-1.3%
CCn1c(C)c(C(C)=O)c(N2CCN(C(c3ccccc3)c3ccccc3)CC2)nc1=S	?	-185.4*	6.51µM*	9.2µM*	?
SMILES	HT1080 IDH1KD tx	IL-1B inflam inh	TDP1 cell noCPT	DT40 TDP1 CPT	HT1080NT lethal
Cc1ccccc1C(=O)N(CC(=O)Nc1sc(C)c(C)c1C(N)=O)C1CCCC1	-0.9%	6.1	14.6µM*	?	-26.0%
COC(=O)c1c(N)n(-c2cc(Cl)cc(Cl)c2)c2nc3ccccc3nc12	·	·	9.2µM*	16.4µM*	·
CCc1ccc(S(=O)(=O)c2cn(Cc3ccccc3F)c3cc(OC)c(OC)cc3c2=O)cc1	·	·	?	14.6µM*	·
CC(C)(C)c1ccc(C(=O)N/C(=C\c2cccs2)C(=O)NCc2ccco2)cc1	-8.9%	-0.8	-24.3%	-29.2%	7.1%
CCOC(=O)C1CCN(CC(O)COCc2ccccc2)CC1 (configuration not stated)	-0.7%	2.3	-6.3%	16.9%	13.6%
CCCC(C(=O)NC1CCCC1)N(C(=O)c1snc(C(N)=O)c1N)c1ccc(OCC)cc1 (configuration not stated)	0.1%	-59.3*	20.6µM*	-19.9%	0.7%
COc1ccccc1NC(=O)Nc1ccccc1C(N)=O	5.8%	7.5	-8.0%	?	15.2%
Cc1c(-c2ccc(Cl)cc2)[n+](=O)c(-c2ccccc2)cn1[O-]	10.7%	27.5	?	-7.9%	-1.0%
CCCN1C(=O)c2cc(C(=O)Nc3ccc(OC)cc3OC)ccc2C1Nc1ccc(OC)cc1OC (configuration not stated)	2.3%	-13.3	?	23.1µM*	-0.5%
O=C(NC(=S)NCc1nc2ccccc2[nH]1)c1ccc(F)cc1	10.2%	-12.3	?	-8.9%	7.4%
CCCCCCSc1cc(C)nc2ncnn12	1.6%	42.0	11.6µM*	16.4µM*	0.0%
O=C(NCc1ccccc1)c1nnc(Cc2cccc(F)c2)o1	·	·	-13.5%	-18.2%	·
COc1cc(NC(=O)COC(=O)CCOc2ccc(C)cc2)cc(OC)c1	-14.1%	15.8	3.0%	7.2%	0.9%
CCOC(=O)C1C(=O)OC(C)(C)C1C(CC)C(=O)c1ccccc1 (configuration not stated)	7.9%	29.9	-3.6%	9.6%	4.2%
c1ccc(C[C@H]2CN=C(Nc3ccccc3)N2CCCC2CCCC2)cc1	?	-3.5	16.4µM*	?	?
CCc1ccccc1N(CC(=O)N1CCCCCC1)S(C)(=O)=O	2.3%	3.5	-0.9%	-4.9%	9.6%
CN1CCC(=C(c2ccccc2)c2ccc(Br)cc2)CC1	-1.1%	-27.4	16.4µM*	?	-4.2%
CCN(C)C1CN(Cc2cn(Cc3ccc(Cl)cc3)nn2)S(=O)(=O)C1 (configuration not stated)	-0.3%	2.9	-13.4%	-8.4%	22.0%
